The results in this text go back to PubChem BioAssay (EPA / NIEHS).

The nature of assay [1]: ATG_CRE_CIS: Attagene CIS-FACTORIAL HepG2 Assay for human cAMP Responsive Element (CRE) binding protein 3 (AID 2282926). The settings on record: HepG2 CRE cis-reporter, Attagene multiplexed mRNA; actives raise or lower the signal. The essentials:
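Capillary electrophoresis of 6-FAM-labelled, HpaI-digested PCR products quantified reporter transcripts. These came from HepG2 transiently transfected with cis-element reporters and exposed to test chemicals for 24 hours, with DMSO defining baseline activity.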

In assay [2] the target is CCAAT/enhancer-binding protein beta (Homo sapiens) (UniProt P17676). The experiment in a line: ATG_C_EBP_CIS: Attagene CIS-FACTORIAL HepG2 Assay for human CCAAT/Enhancer Binding Protein (C/EBP) beta (AID 2282927). The settings on record: HepG2 Attagene cis-factorial transcription factor reporter; actives raise or lower the signal. The essentials: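 Endogenous transcription factor activity in human liver HepG2 cells is inferred from induction of a CEBPB-linked reporter mRNA. Exposure lasts 24 h; activity is fitted in both directions relative to DMSO.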
Sequence of CCAAT/enhancer-binding protein beta (Homo sapiens) (P17676 whole entry, looked up): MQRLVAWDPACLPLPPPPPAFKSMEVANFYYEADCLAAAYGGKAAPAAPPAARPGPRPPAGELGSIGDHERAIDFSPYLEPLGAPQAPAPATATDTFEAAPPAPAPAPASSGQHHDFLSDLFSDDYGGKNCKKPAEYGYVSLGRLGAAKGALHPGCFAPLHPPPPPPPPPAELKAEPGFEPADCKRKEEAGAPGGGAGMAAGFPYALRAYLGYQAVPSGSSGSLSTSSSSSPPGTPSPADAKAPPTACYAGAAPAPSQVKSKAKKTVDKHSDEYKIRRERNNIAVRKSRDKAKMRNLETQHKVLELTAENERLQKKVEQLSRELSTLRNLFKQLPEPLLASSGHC

Assay [3] is described as follows: ATG_CMV_CIS: Attagene CIS-FACTORIAL HepG2 Assay for human CMV (Internal Marker) (AID 2282928).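 Further: endpoint acts as a background internal control marker rather than a target.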 The settings on record: HepG2 CMV promoter reporter, transcription factor profiling; actives raise or lower the signal. The essentials:
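Readout: fluorescent reporter cDNA fragments separated by capillary electrophoresis after RT-PCR and HpaI cut. Cells: HepG2 carrying transfected cis-promoter reporter constructs, dosed 24 h. Endpoint serves as background internal-marker control, fit bidirectionally versus DMSO.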

A short description of assay [4]: ATG_DR4_LXR_CIS: Attagene CIS-FACTORIAL HepG2 Assay for human Liver X Receptor (LXR), DR4 submotif (AID 2282929). The following applies: HepG2 Attagene DR4 cis-reporter, mRNA transcription; actives raise or lower the signal. The essentials: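 Readout: reporter transcript fluorescence after RT-PCR and capillary electrophoresis, fitted bidirectionally against DMSO controls. Human HepG2 liver cells carried transiently transfected multiplexed reporter constructs; endogenous transcription factor activity measured 24 h post-dosing.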

Assay [5] is described as follows: ATG_AP_1_CIS: Attagene CIS-FACTORIAL HepG2 Assay for human Activator Protein 1 (AP-1) (AID 2282931). The following applies: HepG2 Attagene cis-factorial AP-1 reporter mRNA; actives raise or lower the signal. The essentials:
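Reporter transcripts were measured 24 h after dosing by RT-PCR and capillary electrophoresis of fluorescent fragments. Cells: HepG2 carrying transfected cis-regulated reporter constructs reading endogenous factor activity. Gain or loss fitted against DMSO.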

Assay [6] can be described thus: ATG_AP_2_CIS: Attagene CIS-FACTORIAL HepG2 Assay for human Activator Protein 2 (AP-2) (AID 2282932). The following applies: HepG2 AP-2 cis-reporter, Attagene transcription factor profiling; actives raise or lower the signal. The gist of the method: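 Transiently transfected HepG2 cells are exposed to chemical for 24 h. Reporter transcripts are then measured as fluorescence following RT-PCR and capillary separation, and gain- or loss-of-signal is fitted relative to DMSO.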

Assay [7] is described as follows: ATG_BRE_CIS: Attagene CIS-FACTORIAL HepG2 Assay for human Bone Morphogenetic Protein (BMP) Response Element (BRE) (AID 2282933). The settings on record: HepG2 BMP response element reporter, Attagene transcription factor profiling; actives raise or lower the signal. The gist of the method: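 Endogenous transcription factor activity at a BMP response element was monitored in transfected HepG2 cells 24 h after dosing. Fluorescent RT-PCR products were resolved by capillary electrophoresis, and activity was fitted in both directions versus DMSO.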

Assay [8] deals with Transcription factor E2F1 (Homo sapiens) (UniProt Q01094). The experiment in a line: ATG_E2F_CIS: Attagene CIS-FACTORIAL HepG2 Assay for human E2F Transcription Factor 1 (AID 2282935). The settings on record: HepG2 Attagene cis-reporter, E2F reporter RNA transcripts; actives raise or lower the signal. The essentials:
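Fluorescent RT-PCR products, digested with HpaI for 2 h at 37 C, are separated by capillary electrophoresis. Source RNA comes from transfected HepG2 cultures treated for 24 h.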

Assay [9] can be described thus: ATG_E_Box_CIS: Attagene CIS-FACTORIAL HepG2 Assay for human Enhancer Box (E-box) (AID 2282936). The following applies: HepG2 E-box cis-reporter transcription, actives raise or lower the signal. The essentials: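 Fluorescent reporter fragments separated by capillary electrophoresis gave the signal; mRNA came from HepG2 cells transfected with cis-element reporters and treated 24 h. Curves fitted bidirectionally relative to DMSO controls.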

Assay [10] can be described thus: ATG_M_61_CIS: Attagene CIS-FACTORIAL HepG2 Assay for M61 Transcription Factor (Internal Marker) (AID 2282937). The settings on record: HepG2 Attagene CIS-FACTORIAL M61 internal marker reporter; actives raise or lower the signal. The gist of the method:
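Readout: fluorescent reporter mRNA fragments resolved by capillary electrophoresis after RT-PCR. Transiently transfected human HepG2 cells carried MRTU constructs reporting endogenous TF activity; 24 h chemical exposure; gain or loss of signal fitted relative to DMSO.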

Assay [11] can be described thus: ATG_EGR_CIS: Attagene CIS-FACTORIAL HepG2 Assay for human Early Growth Response 1 (EGR1) (AID 2282938). The settings on record: HepG2 Attagene CIS-FACTORIAL EGR reporter mRNA; actives raise or lower the signal. The gist of the method: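 Read-out: fluorescent reporter-mRNA fragments resolved by capillary electrophoresis after RT-PCR, 24 h post-dose in transiently transfected HepG2. Endogenous transcription-factor activity reported via cis-element-regulated reporter units; gain or loss fitted relative to DMSO.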

A short description of assay [12]: ATG_M_19_CIS: Attagene CIS-FACTORIAL HepG2 Assay for M19 Transcription Factor (Internal Marker) (AID 2282939). The settings on record: HepG2 Attagene CIS-FACTORIAL M19 internal marker reporter; actives raise or lower the signal. The essentials: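 Background-control endpoint from a multiplexed HepG2 reporter panel. Cells carrying cis-regulated reporter constructs are treated 24 h, then reporter transcripts are amplified, fluorescently labelled and sized by capillary electrophoresis. DMSO defines baseline.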

A short description of assay [13]: ATG_ERE_CIS: Attagene CIS-FACTORIAL HepG2 Assay for Estrogen Response Element (ERE) (AID 2282940). The settings on record: HepG2 ERE cis-reporter, Attagene RNA transcript; actives raise or lower the signal. The gist of the method: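 Cells used were human hepatoma HepG2, transfected with multiple reporter transcription units under cis-regulatory promoters. Reporter mRNA, read 24 h post-dosing via fluorescent RT-PCR products on capillary electrophoresis, was fitted bidirectionally relative to DMSO.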

A short description of assay [14]: ATG_Ets_CIS: Attagene CIS-FACTORIAL HepG2 Assay for human Erythroblast Transformation Specific (ETS) (AID 2282941). The following applies: HepG2 ETS cis-reporter transcription, actives raise or lower the signal. The essentials:
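RT-PCR/capillary electrophoresis fluorescence read-out of reporter mRNA; HepG2 transient multi-reporter transfection; 24 h compound exposure; gain or loss of signal fitted bidirectionally relative to DMSO.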

The target of assay [15] is Hepatocyte nuclear factor 3-beta (Homo sapiens) (UniProt Q9Y261). The experiment in a line: ATG_FoxA2_CIS: Attagene CIS-FACTORIAL HepG2 Assay for human Forkhead box A2 (FOXA2) (AID 2282942). The following applies: HepG2 cis-reporter transcription factor activity, 24 h; actives raise or lower the signal. The essentials:
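Readout: fluorescent reporter transcripts resolved by capillary electrophoresis after RT-PCR. Transiently transfected HepG2, 24 h compound exposure, endogenous TF activity at cis promoter elements. Gain or loss of signal fitted relative to DMSO.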

Assay [16] can be described thus: ATG_FoxO_CIS: Attagene CIS-FACTORIAL HepG2 Assay for human Forkhead box O (FoxO) (AID 2282943). The settings on record: HepG2 Attagene cis-reporter, FoxO element, mRNA; actives raise or lower the signal. The gist of the method:
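HepG2, transient MRTU transfection (cis element, endogenous TFs). Dose 24 h. TriZol RNA → oligo(dT) RT → PCR → 6-FAM primer extension → HpaI cut → CE. Gain/loss vs DMSO.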

Assay [17] is described as follows: ATG_GATA_CIS: Attagene CIS-FACTORIAL HepG2 Assay for human GATA Binding Protein (AID 2282944). The following applies: HepG2 GATA cis-element reporter, Attagene multiplex mRNA; actives raise or lower the signal. The essentials: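 Endogenous transcription factor activity was captured through cis-promoter-driven reporters in transfected HepG2 cells. After 24 h exposure, reporter transcripts were quantified by RT-PCR with fluorescent capillary electrophoresis, and responses fitted both directions against DMSO.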

A short description of assay [18]: ATG_GLI_CIS: Attagene CIS-FACTORIAL HepG2 Assay for human Zinc Finger Protein GLI1 (AID 2282945). The following applies: HepG2, Attagene cis-factorial reporter mRNA, GLI element; actives raise or lower the signal. The essentials: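 Bidirectional curve fits relative to DMSO, using reporter mRNA levels from RT-PCR plus capillary electrophoresis. Cells were HepG2 transiently carrying cis-regulated reporter constructs, harvested 24 h after dosing.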

The target of assay [19] is Aryl hydrocarbon receptor (Homo sapiens) (UniProt P35869). The experiment in a line: ATG_Ahr_CIS: Attagene CIS-FACTORIAL HepG2 Assay for human Aryl Hydrocarbon Receptor (Ahr) (AID 2282930). The following applies: HepG2 AhR cis-factorial reporter transcription; actives raise or lower the signal. The gist of the method:
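Transient MRTU transfection of HepG2 → 24 h compound exposure → total RNA, oligo(dT) RT → PCR, 6-FAM extension, HpaI cut → CE fluorescence. DMSO = baseline; bidirectional curve fit.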

Assay [20] has as its target Retinoic acid receptor alpha (Homo sapiens) (UniProt P10276). The experiment in a line: ATG_DR5_RAR_CIS: Attagene CIS-FACTORIAL HepG2 Assay for human Retinoic Acid Receptor Alpha (RARE), DR5 submotif (AID 2282934). The following applies: HepG2 Attagene cis-factorial RARE DR5 reporter, mRNA; actives raise or lower the signal. The gist of the method: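 Transient MRTU transfection of HepG2; 24 h compound treatment; TriZol RNA, oligo(dT) RT, PCR, FAM labelling, capillary electrophoresis. Bidirectional fit vs DMSO. Endogenous TF activity at DR5 RARE.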

Each structure is given as a SMILES string. The source made the active and inactive calls. How the source made its calls: active means hit-call score of the fitted dose curve at least 0.9, where 1 is the maximum; inactive means score below 0.9.

Sequence of Transcription factor E2F1 (Homo sapiens) (Q01094 whole entry, looked up): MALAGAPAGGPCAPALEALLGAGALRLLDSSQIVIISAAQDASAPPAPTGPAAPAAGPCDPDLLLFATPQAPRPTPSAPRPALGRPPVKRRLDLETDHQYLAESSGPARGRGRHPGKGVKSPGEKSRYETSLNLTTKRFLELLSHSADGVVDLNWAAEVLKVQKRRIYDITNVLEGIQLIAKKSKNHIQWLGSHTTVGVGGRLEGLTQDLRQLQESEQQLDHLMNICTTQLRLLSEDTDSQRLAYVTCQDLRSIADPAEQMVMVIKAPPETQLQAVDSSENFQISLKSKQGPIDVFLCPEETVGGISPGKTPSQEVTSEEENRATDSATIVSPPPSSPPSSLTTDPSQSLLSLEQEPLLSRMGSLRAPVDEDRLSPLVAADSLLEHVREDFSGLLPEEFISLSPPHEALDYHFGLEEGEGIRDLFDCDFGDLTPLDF
Sequence of Hepatocyte nuclear factor 3-beta (Homo sapiens) (Q9Y261 whole entry, looked up): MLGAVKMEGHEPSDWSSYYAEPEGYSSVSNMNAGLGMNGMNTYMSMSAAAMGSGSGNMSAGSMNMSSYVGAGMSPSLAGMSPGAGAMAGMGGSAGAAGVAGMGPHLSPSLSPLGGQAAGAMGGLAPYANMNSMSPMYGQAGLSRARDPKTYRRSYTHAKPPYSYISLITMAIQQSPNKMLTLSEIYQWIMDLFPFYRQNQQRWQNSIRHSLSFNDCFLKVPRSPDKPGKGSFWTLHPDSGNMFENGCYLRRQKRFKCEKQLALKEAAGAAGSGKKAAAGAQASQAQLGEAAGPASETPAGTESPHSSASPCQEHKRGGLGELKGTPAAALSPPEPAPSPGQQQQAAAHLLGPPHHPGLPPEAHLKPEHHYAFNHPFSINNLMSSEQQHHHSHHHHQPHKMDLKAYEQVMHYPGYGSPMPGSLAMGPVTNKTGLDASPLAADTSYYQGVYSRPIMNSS
Sequence of Aryl hydrocarbon receptor (Homo sapiens) (P35869 whole entry, looked up): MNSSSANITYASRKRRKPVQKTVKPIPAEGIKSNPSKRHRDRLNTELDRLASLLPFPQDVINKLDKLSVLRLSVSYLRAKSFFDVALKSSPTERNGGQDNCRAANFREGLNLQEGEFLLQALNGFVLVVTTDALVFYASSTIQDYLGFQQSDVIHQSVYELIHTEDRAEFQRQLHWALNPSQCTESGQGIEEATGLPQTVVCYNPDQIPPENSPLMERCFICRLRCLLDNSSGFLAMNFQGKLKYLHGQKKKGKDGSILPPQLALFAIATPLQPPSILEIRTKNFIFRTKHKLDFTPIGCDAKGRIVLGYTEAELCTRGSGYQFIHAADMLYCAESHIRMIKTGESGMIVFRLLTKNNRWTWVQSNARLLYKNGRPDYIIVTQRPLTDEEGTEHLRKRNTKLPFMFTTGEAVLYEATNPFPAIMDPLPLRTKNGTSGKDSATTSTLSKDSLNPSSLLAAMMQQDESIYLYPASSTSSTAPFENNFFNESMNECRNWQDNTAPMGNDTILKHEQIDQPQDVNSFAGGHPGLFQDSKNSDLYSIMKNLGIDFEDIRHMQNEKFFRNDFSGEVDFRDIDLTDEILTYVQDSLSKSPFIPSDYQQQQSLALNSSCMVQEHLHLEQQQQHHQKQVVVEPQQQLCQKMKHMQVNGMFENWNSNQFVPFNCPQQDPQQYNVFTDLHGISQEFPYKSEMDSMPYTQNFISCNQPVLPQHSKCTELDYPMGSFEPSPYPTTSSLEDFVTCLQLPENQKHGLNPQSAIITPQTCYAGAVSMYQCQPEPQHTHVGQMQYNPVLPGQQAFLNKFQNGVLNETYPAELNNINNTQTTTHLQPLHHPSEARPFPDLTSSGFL
Sequence of Retinoic acid receptor alpha (Homo sapiens) (P10276 whole entry, looked up): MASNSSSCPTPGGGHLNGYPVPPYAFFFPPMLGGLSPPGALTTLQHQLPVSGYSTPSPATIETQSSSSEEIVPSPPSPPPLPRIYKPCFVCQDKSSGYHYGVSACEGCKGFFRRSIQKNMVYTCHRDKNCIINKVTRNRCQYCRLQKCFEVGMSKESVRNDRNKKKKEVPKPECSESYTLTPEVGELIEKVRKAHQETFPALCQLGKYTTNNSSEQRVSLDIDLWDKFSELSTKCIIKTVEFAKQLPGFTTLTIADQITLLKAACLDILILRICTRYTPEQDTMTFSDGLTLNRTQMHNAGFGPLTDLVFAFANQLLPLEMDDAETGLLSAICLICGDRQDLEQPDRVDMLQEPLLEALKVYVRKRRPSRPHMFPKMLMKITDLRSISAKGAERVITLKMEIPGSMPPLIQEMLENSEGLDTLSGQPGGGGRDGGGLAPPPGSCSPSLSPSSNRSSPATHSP

Take `O=CCCCC=O`: the outcome in assay [1], in [2], in [3], in [4], in assay [5] and in assay [6] was inactive. The compound was classed as inactive in [7], in assay [8], in assay [9], in assay [10], in assay [11] and in assay [12]. Also, the compound was called inactive in assay [13], in [14], in assay [15], in [16], in [17] and in [18].

Regarding `Cc1cc(F)ccc1-c1cc(N2CC[C@@H](O)[C@H]2CO)ncc1N(C)C(=O)C(C)(C)c1cc(C(F)(F)F)cc(C(F)(F)F)c1`, the result in assay [1], in assay [2], in [3], in [4], in assay [19] and in [5] was inactive. The compound was called inactive in assay [6], in assay [7], in assay [20], in [8], in [10] and in assay [11]. In addition, the result in assay [12], in [13], in assay [14], in assay [15], in assay [16] and in [17] was inactive. The call in assay [18] was inactive.

Take `CCCCCCCCOc1ccc(C(=O)c2ccccc2)c(O)c1`: the outcome in assay [1], in assay [2], in [3], in [4], in assay [5] and in assay [6] was inactive. The compound was called inactive in assay [7], in [20], in assay [8], in [10], in assay [11] and in [12]. Moreover, the outcome in assay [13], in assay [14], in assay [15], in assay [16], in [17] and in [18] was inactive. Also, the AC50 (commonly the midpoint of the concentration-response curve, whichever way the signal moves) in [19] is 59.1 µM (active).

In the case of `CC(C)(C)c1cc(/C=C2\SC(N)=NC2=O)cc(C(C)(C)C)c1O`, the AC50 in [1] is 18.9 µM (active); in assay [3], 4.67 µM (active); in assay [4], 6.65 µM (active); in assay [5], 20.2 µM (active); in assay [11] it was 8.13 µM (active). The result in assay [2], in assay [19], in [6], in assay [7], in assay [20] and in [8] was inactive. Moreover, the compound was called inactive in [10], in assay [12], in assay [13], in [14], in assay [15] and in assay [16]. For the same compound, the outcome in assay [17] and in [18] was inactive.
